Results on 48 molecules are retold here after PubChem BioAssay AID2685 (National Center for Advancing Translational Sciences (NCATS), 2010).

The whole screen tested about 320,000 compounds, of which about 2,100 (0.66%) were called active. Not shown: some 53% with an inconclusive outcome. Calls follow the shape of the dose curve; as a rule, active = well fitted inhibition curve with a large enough effect in the signal ratio, with a control signal flat (not every such curve was filed as active); inconclusive = small, poorly fitted or top-dose-only effect, or effect the other way, or a change in a side signal; inactive = flat fitted curve, though single readings scatter; the % refers to the signal ratio. What follows is part of a selection rich in actives, with near analogues and random picks from the rest.
Potency is read from the fitted curve at half-maximal effect.

This assay is described as follows: qHTS Assay for Lipid Storage Modulators in Drosophila S3 Cells.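 As to cell number change: cells counted by Cell Tracker Red CMTPX staining in the red channel.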 As to lipid storage change, negative = inhibition: % is scaled to controls: 0 for no effect and ±100 for the full control effect. The conditions noted are these: BODIPY lipid droplet fluorescence, 18-24 h, cells fed with added oleic acid; cell number change: measured here: cell count max response; series mostly up to 46.1 µM; lipid storage change, negative = inhibition: at the top concentration. Put shortly:
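Drosophila S3 cells loaded with oleic acid (400 uM, as added) and compounds at several concentrations; lipid droplets imaged by 488-nm laser-scanning cytometry, 500–530 nm intensity and object ratio to cell channel. Percent activity normalized to 20 uM Triacsin C.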
Consider `COc1ccc(NC(=O)CC(NCCc2ccccc2)C(=O)O)c(OC)c1` (stereo not given), for which the “lipid storage change, negative = inhibition” value was -5.38% (inactive) and the cell number change is 2.02%.
The matching figures for `Cc1ccc(NC(=O)CCC(=O)OCCCC(F)(F)C(F)(F)F)cc1`: -0.336% (inactive) and -12.9%.
For `CCOc1ccc2nc(N3C(=O)/C(=C/c4ccccc4)NC3=S)sc2c1`, the Potency is 9.2 µM (active) and the cell number change was -2.65%.
Turning to `CC[n+]1c(S(=O)(=O)[O-])ccc2ccc(C)cc21`, the “lipid storage change, negative = inhibition” value is 0.898% (inactive) and the cell number change stood at 3.16%.
On the same counts, the results for `O=C(O)c1cccc2c1C(=O)N(c1ccccc1)C2` are 7.94% (inactive) and -2.23%.
Take `Cc1c(C(=O)Nc2ccc(OC(F)(F)F)cc2)sc2nc3n(c(=O)c12)CCC3`: the “lipid storage change, negative = inhibition” value is -11.7% (inactive) and the cell number change came to 2.69%.
For `CCc1cc(=O)oc2c3c(cc(OCC(=O)NCc4ccncc4)c12)OC(C)(C)CC3`, the result was inactive and the cell number change amounted to 18.3%.
Take `COc1cccc(/C=C2\SC(=S)N(CCC(=O)N3CCCCC3CCO)C2=O)c1` (stereo not given): the Potency was 8.2 µM (active) and the cell number change was determined as -19.7%.
`O=C(O)c1nn(CC(=O)N2CCN(c3ncc(C(F)(F)F)cc3Cl)CC2)c(=O)c2ccccc12`: the Potency was 0.82 µM (active) and the cell number change is -1.8%.
Take `O=C(NCCc1ccccc1)C(=O)NN=C1CCCC1`: the Potency is 29.1 µM (active) and the cell number change is 6%.
As for `Cc1cccc(C(=O)NNc2ncnc3c2cnn3C)c1`, the “lipid storage change, negative = inhibition” value was -6.2% (inactive) and the cell number change stood at 3.73%.
Take `COc1ccc(CCNC(=O)COc2ccc(S(=O)(=O)NC(C)C)cc2Cl)cc1OC`: the “lipid storage change, negative = inhibition” value was -26% (inactive).
`CC(CNC(=O)CCC(=O)N1CCOc2ccc(Cl)cc21)c1ccccc1` (stereo not given): the Potency was 0.92 µM (active) and the cell number change is -20.2%.
In the case of `COc1ccc(CNc2oc(-c3cccc4ccccc34)nc2C#N)cc1`, the “lipid storage change, negative = inhibition” value was -4.38% (inactive) and the cell number change is -5.87%.
Take `CCN1CCN(c2nc3sc4c(c3c(=O)n2-c2ccc(OC)cc2)CCCCC4)CC1`: the “lipid storage change, negative = inhibition” value was -2.33% (inactive) and the cell number change is -9.24%.
On the same counts, the results for `Cc1cc(C)c(-c2cc(C(=O)Nc3cc(C)ccc3C)[nH]n2)c(O)c1` are -1.74% (inactive) and 2.08%.
The matching figures for `NCCNC[C@@H]1COC2(CCCCCCCCCCC2)O1`: -8.63% (inactive) and 6.45%.
With `COc1ccccc1N(CC(=O)NCc1ccc(F)cc1)C(=O)CCC(=O)Nc1nccs1`, the result was inactive and the cell number change is -10.4%.
The matching figures for `Cc1ccc2nc(/C(C#N)=C/c3cn[nH]c3-c3ccc(F)cc3)[nH]c2c1`: “inactive” and -24.5%.
On to `CCOC(=O)/C(=N\Nc1ccc(C(C)=O)cc1)c1csc(Nc2ccccc2)n1`, for which the Potency was 16.4 µM (active) and the cell number change is 17.1%.
Regarding `Fc1ccc(-c2csc(-c3cccnc3)n2)cc1F`, the molecule was classed as inactive.
On to `Cc1ccc(N=Nc2c(O)c3ccccc3[nH]c2=O)c(S(=O)(=O)N(C)C)c1`, for which the “lipid storage change, negative = inhibition” value is 7.55% (inactive) and the cell number change was 7.5%.
As to `O=S(=O)(c1ccccc1)c1nnn2c1nc(NC1CCN(Cc3ccccc3)CC1)c1ccccc12`, the “lipid storage change, negative = inhibition” value is 9.25% (inactive) and the cell number change was 0.895%.
The matching figures for `Cc1ccc(CN2CCN(CC(C)C)C(CCO)C2)s1` (stereo not given): 6.7% (inactive) and 20.3%.
The matching figures for `Cc1ccc(NC(=O)CSc2nnc(C3CC3)n2N)cc1S(=O)(=O)N1CCOCC1`: 8.03% (inactive) and 12.4%.
As for `Cc1cccn2c(=O)nc(SCC(=O)NCc3ccccc3)nc12`, the cell number change worked out at 26.3% and the lipid storage change, negative = inhibition is 14.2% [at 0.0737 µM] (inactive).
On the same counts, the results for `Cc1c(NC(=O)c2n[nH]c(=O)c3ccccc23)c(=O)n(-c2ccccc2)n1C` are 5.44% and -4.65% (inactive).
Turning to `COc1ccccc1NS(=O)(=O)c1ccc2nc(CCl)[nH]c2c1`, the Potency was 0.259 µM (active) and the cell number change was -11.7%.
As to `COc1ccc(C2CC(c3cccs3)=NN2C(=O)COC(=O)C2CCCCC2)cc1OC` (stereo not given), the molecule was classed as inactive.
With `CCN1C(=O)/C(=C\c2ccc(-c3cccc(C(=O)OC)c3)o2)SC1=Nc1ccc(C(=O)O)cc1`, the Potency is 6.51 µM (active) and the cell number change is -21.2%.
Consider `COCCn1c(Cc2ccccc2)nnc1SCC(=O)N1CCCC1=O`, for which the “lipid storage change, negative = inhibition” value is 10.9% (inactive) and the cell number change is 2.89%.
The matching figures for `C/C(Cn1nnc([N+](=O)[O-])n1)=N\NC(=O)c1ccc(C)cc1`: -2.12% (inactive) and 24.7%.
On the same counts, the results for `O=C(CSc1ccc2ccccc2n1)NCc1ccc2c(c1)OCO2` are 19.1% (inactive) and 26.9%.
Turning to `CCOC(=O)C1(CCOC)CCN(Cc2ccc(C3CCCCO3)s2)CC1` (stereo not given), the “lipid storage change, negative = inhibition” value was -17.6% (inactive) and the cell number change was -8.03%.
With `Cc1ccc(/C=C2\S/C(=N/S(=O)(=O)c3cccs3)NC2=O)cc1`, the “lipid storage change, negative = inhibition” value is 6.03% (inactive) and the cell number change was 3.91%.
As to `CCc1ccc(NC(=O)c2cc(C)nn2-c2ccccc2)cc1`, the “lipid storage change, negative = inhibition” value is 9.85% (inactive) and the cell number change was determined as 2.41%.
In the case of `COc1ccc(NC(=O)CCNS(=O)(=O)c2cc(Br)cnc2N)c(OC)c1`, the “lipid storage change, negative = inhibition” value was -15% (inactive).
In the case of `O=C(CN(Cc1ccccc1)C(=O)CCC(=O)Nc1nccs1)NCc1ccccc1`, the “lipid storage change, negative = inhibition” value was -11.3% (inactive) and the cell number change was -17.1%.
On to `CCO[C@H]1OC(C(=O)N2CCN(Cc3ccccc3)CC2)=C[C@@H](C2CCCCC2)[C@@H]1CCCO`, for which the Potency is 20.6 µM (active) and the cell number change is -29.1%.
On to `c1csc(Cc2nc3ccccc3[nH]2)c1`, for which the molecule was classed as inactive.
Take `Cn1c(-c2ccccn2)[n+](C)c2ccccc21`: the “lipid storage change, negative = inhibition” value was -16.5% (inactive) and the cell number change is 8.68%.
On to `CCN(CC)c1ccc(/C=C(\C#N)C(=O)c2ccc(Br)cc2)cc1`, for which the Potency was 25.9 µM (active).
Take `COc1ccc(C2CC(c3cccs3)=NN2C(=O)CCC(=O)O)cc1` (stereo not given): the “lipid storage change, negative = inhibition” value is 2.58% (inactive) and the cell number change stood at -0.88%.
On the same counts, the results for `COc1ccc(-n2nc(C(=O)NCC(=O)NCCCN3CCOCC3)c3ccccc3c2=O)cc1` are 19.1% (inactive) and -8.11%.
`O=C(Nc1ccccc1N1CCN(C(=O)c2ccccc2)CC1)c1cccc(Cl)c1`: the molecule was classed as inactive and the cell number change was found to be -6.81%.
As to `O=C(NC1CCCC1)C1CCCN1C(=O)Oc1ccccc1` (stereo not given), the “lipid storage change, negative = inhibition” value was -6.65% (inactive) and the cell number change amounted to -16.7%.
The matching figures for `O=C(O)c1ccc(-c2nc(-c3ccccc3)c(-c3cccs3)[nH]2)cc1`: 13.4% (inactive) and 16.3%.
In the case of `CCCCCCSc1cccc(-c2nc3cc(C)ccn3c2NC2CCCCC2)c1`, the result was inactive and the cell number change is -11.8%.
